The source of these data is PubChem BioAssay (NCATS).

Assay [1] in a line: qHTS for Inhibitors of the Functional Ribonucleoprotein Complex (vRNP) of Lassa (LASV) Arenavirus: LASV Primary Screen - GLuc reporter signal (AID 1347082; calls by dose curve; tested in HEK293 reporter line; also: nearly all actives have a fitted effect of over 60% in size; also: potency is read from the fitted curve at half-maximal effect).
A short description of assay [2]: qHTS for Inhibitors of the Functional Ribonucleoprotein Complex (vRNP) of Lymphocytic Choriomeningitis Arenaviruses (LCMV): Viability assay - alamar blue signal for LCMV Primary Screen (AID 1347085; calls by dose curve; tested in HEK293 reporter line; also: nearly all actives have a fitted effect of over 80% in size; also: potency is read from the fitted curve at half-maximal effect).
The target in assay [3] is Nucleoprotein (Lymphocytic choriomeningitis virus (strain Armstrong)) (UniProt P09992). The assay can be described thus: qHTS for Inhibitors of the Functional Ribonucleoprotein Complex (vRNP) of Lymphocytic Choriomeningitis Arenaviruses (LCMV): LCMV Primary Screen - GLuc reporter signal (AID 1347086; calls by dose curve; also: series mostly up to about 57 µM; nearly all actives have a fitted effect of over 70% in size).
Nucleoprotein (Lymphocytic choriomeningitis virus (strain Armstrong)), sequence (P09992 whole entry, looked up): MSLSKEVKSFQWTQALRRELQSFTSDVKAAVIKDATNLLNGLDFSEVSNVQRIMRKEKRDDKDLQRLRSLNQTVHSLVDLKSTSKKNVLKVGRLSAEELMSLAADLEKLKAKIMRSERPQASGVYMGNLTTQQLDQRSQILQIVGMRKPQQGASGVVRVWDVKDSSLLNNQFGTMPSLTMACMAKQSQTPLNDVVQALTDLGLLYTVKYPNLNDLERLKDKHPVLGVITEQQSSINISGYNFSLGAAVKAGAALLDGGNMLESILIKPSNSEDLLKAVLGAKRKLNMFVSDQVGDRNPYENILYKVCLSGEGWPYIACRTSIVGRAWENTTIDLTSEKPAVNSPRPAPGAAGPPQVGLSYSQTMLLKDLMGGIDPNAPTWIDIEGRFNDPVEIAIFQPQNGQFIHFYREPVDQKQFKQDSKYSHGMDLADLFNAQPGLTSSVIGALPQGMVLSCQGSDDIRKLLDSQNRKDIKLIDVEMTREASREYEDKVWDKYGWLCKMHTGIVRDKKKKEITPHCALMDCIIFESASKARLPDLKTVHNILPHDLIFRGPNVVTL
A short description of assay [4]: qHTS of pediatric cancer cell lines to identify multiple opportunities for drug repurposing: Primary screen for TC32 cells (AID 1347089). Also: nearly all actives have a fitted effect of over 60% in size. Also: potency is read from the fitted curve at half-maximal effect. In outline: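 TC32 cells, 500-1,000/well in growth medium, compound-treated 48 h at 37 °C; viability from CellTiter-Glo luminescence. Primary screen: MIPE 11-point (0.78 nM–46 µM final), NPC 8-point (0.59 nM–46 µM final); confirmatory at 11-point dilutions.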
(In qHTS, concentration-response curves come from the screen itself.)

The nature of assay [5]: qHTS of pediatric cancer cell lines to identify multiple opportunities for drug repurposing: Primary screen for DAOY cells (AID 1347090). Also: nearly all actives have a fitted effect of over 55% in size. Also: potency is read from the fitted curve at half-maximal effect. Put shortly: (§1)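 Cell viability, CellTiter-Glo luminescence; 500-1,000 cells/well, 8- or 11-point titration, 48 h compound exposure at 37 degrees C, 5% CO2. Controls: DMSO neutral, bortezomib 2.3 µM final as positive.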
A short description of assay [6]: qHTS of pediatric cancer cell lines to identify multiple opportunities for drug repurposing: Primary screen for SJ-GBM2 cells (AID 1347091). Also: potency is read from the fitted curve at half-maximal effect. Put shortly: as §1
Assay [7] is described as follows: qHTS of pediatric cancer cell lines to identify multiple opportunities for drug repurposing: Primary screen for A673 cells (AID 1347092). Also: nearly all actives have a fitted effect of over 45% in size. Also: potency is read from the fitted curve at half-maximal effect. Put shortly:
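A673 cells (500-1,000 cells/well) were treated 48 hours at 37 degrees C with compounds at 11-point (0.78 nM to 46 µM) or 8-point (0.59 nM to 46 µM) dilutions. Viability read by CellTiter-Glo luminescence; concentration-response curves fitted.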

Assay [8] is described as follows: qHTS of pediatric cancer cell lines to identify multiple opportunities for drug repurposing: Primary screen for SK-N-MC cells (AID 1347093). Also: potency is read from the fitted curve at half-maximal effect. Put shortly:
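Metabolically active cells were quantified by ATP-dependent luminescence (CellTiter-Glo, 15 min at room temperature) following 48 h treatment. Cells had been plated at 500-1,000 per well and settled for 5 h beforehand.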

A short description of assay [9]: qHTS of pediatric cancer cell lines to identify multiple opportunities for drug repurposing: Primary screen for BT-37 cells (AID 1347094). Also: potency is read from the fitted curve at half-maximal effect. In outline: (§2)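 Plated cells (500-1,000 per well, growth media) were allowed to settle for 5 hours, treated with compound dilutions for 48 hours, then lysed with CellTiter-Glo for 15 min at room temperature before luminescence reading.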

Assay [10] is described as follows: qHTS of pediatric cancer cell lines to identify multiple opportunities for drug repurposing: Primary screen for NB-EBc1 cells (AID 1347095). Also: potency is read from the fitted curve at half-maximal effect. Put shortly: as §2
A short description of assay [11]: qHTS of pediatric cancer cell lines to identify multiple opportunities for drug repurposing: Primary screen for SK-N-SH cells (AID 1347098). Also: nearly all actives have a fitted effect of over 65% in size. Also: potency is read from the fitted curve at half-maximal effect. Put shortly: (§3)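 Cells (500-1,000/well) rested 5 h, then received compounds for 48 h; metabolically active cells were measured by CellTiter-Glo luminescence. Final concentrations spanned up to 46 µM (MIPE, 11-point) or 0.59 nM-46 µM (NPC, 8-point) in primary screens, 11-point in follow-ups.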

The nature of assay [12]: qHTS of pediatric cancer cell lines to identify multiple opportunities for drug repurposing: Primary screen for NB1643 cells (AID 1347099). Also: potency is read from the fitted curve at half-maximal effect; nearly all actives have a fitted effect of over 50% in size. In outline:
as §2

Assay [13] can be described thus: qHTS of pediatric cancer cell lines to identify multiple opportunities for drug repurposing: Primary screen for LAN-5 cells (AID 1347100). Also: potency is read from the fitted curve at half-maximal effect. Put shortly: as §3
A short description of assay [14]: qHTS of pediatric cancer cell lines to identify multiple opportunities for drug repurposing: Primary screen for BT-12 cells (AID 1347101). Also: nearly all actives have a fitted effect of over 25% in size. Also: potency is read from the fitted curve at half-maximal effect. Put shortly: as §3
A short description of assay [15]: qHTS of pediatric cancer cell lines to identify multiple opportunities for drug repurposing: Primary screen for Rh18 cells (AID 1347102). Also: nearly all actives have a fitted effect of over 65% in size. Also: potency is read from the fitted curve at half-maximal effect. In outline: as §3
The nature of assay [16]: qHTS of pediatric cancer cell lines to identify multiple opportunities for drug repurposing: Primary screen for OHS-50 cells (AID 1347103). Also: nearly all actives have a fitted effect of over 40% in size. Also: potency is read from the fitted curve at half-maximal effect. In outline: as §3
Assay [17] in a line: qHTS for Inhibitors of the Functional Ribonucleoprotein Complex (vRNP) of Lassa (LASV) Arenavirus: Viability assay - alamar blue signal for LASV Primary Screen (AID 1347083; calls by dose curve; tested in HEK293 reporter line; also: nearly all actives have a fitted effect of over 80% in size; also: potency is read from the fitted curve at half-maximal effect).
The nature of assay [18]: qHTS of pediatric cancer cell lines to identify multiple opportunities for drug repurposing: Primary screen for U-2 OS cells (AID 1347096). Also: nearly all actives have a fitted effect of over 50% in size. Also: potency is read from the fitted curve at half-maximal effect. In outline:
as §3

Assay [19] can be described thus: qHTS of pediatric cancer cell lines to identify multiple opportunities for drug repurposing: Primary screen for Saos-2 cells (AID 1347097). Also: nearly all actives have a fitted effect of over 40% in size. Also: potency is read from the fitted curve at half-maximal effect. In outline:
as §2

SMILES strings stand for the structures. Inconclusive results are not listed. Activity calls are given as the source filed them. Unless noted, calls follow the shape of the dose curve; as a rule, active = well fitted curve in the direction sought with a large enough effect; inconclusive = small, poorly fitted or top-dose-only effect, or another doubt; inactive = no such curve, though single readings can be large; an effect the other way counts as inactive or inconclusive.

As to `CO[C@H]1CCC(O[C@H]2C[C@H]([C@]3(C)CC[C@]4(C[C@H](O)[C@@H](C)[C@@H]([C@@H](C)C=C(C)C(=O)[C@H](C)C[C@H](C)C(=O)O)O4)O3)O[C@]3(O[C@@H]([C@H]4O[C@@](O)(CO)[C@H](C)C[C@H]4C)C[C@H]3C)[C@H]2C)O[C@H]1C` (stereo partly specified), the Potency entry in [1], in [2] and in [3] was “inactive” in each case. Also, the Potency is 18.6 µM (active) in assay [4]; 4.69 µM (active) in [5]; 2.09 µM (active) in [6]; 1.48 µM (active) in assay [7]; 0.187 µM (active) in assay [8]; 0.344 µM (active) in assay [9]. Besides, the Potency in assay [10] was 0.209 µM (active); in [11], 30.4 µM (active); in assay [12], 1.05 µM (active); in [13] it was 0.372 µM (active); in [14], 0.273 µM (active); in assay [15], 2.96 µM (active). In addition, the Potency in assay [16] is 0.217 µM (active).

For the compound `C#CC1(O)CCC2C3CCC4=CC(=O)CCC4(C)C3CCC21C` (stereo unspecified), the Potency entry in assay [1], in assay [17], in assay [4], in assay [5], in [6] and in assay [7] was “inactive” throughout. The Potency result in assay [9], in assay [18], in [11], in assay [13], in assay [14] and in assay [15] was “inactive” in each case. Also, the Potency entry in assay [16] was “inactive”. Also, the Potency in [12] was 23.5 µM (active).

With `COc1c(Cl)cc2c([nH]c3cnccc32)c1NC(=O)c1cccnc1C`, the Potency result in assay [1] and in assay [3] was “inactive” throughout.

Take `Cc1c(N)nc([C@H](CC(N)=O)NC[C@@H](N)C(N)=O)nc1C(=O)N[C@H](C(=O)N[C@@H](C)[C@H](O)[C@@H](C)C(=O)N[C@@H](C(=O)NCCc1nc(-c2nc(C(=O)NCCC[S+](C)C)cs2)cs1)[C@@H](C)O)C(O[C@H]1O[C@H](CO)[C@H](O)[C@@H](O)[C@@H]1O[C@H]1O[C@H](CO)[C@@H](O)[C@H](OC(N)=O)[C@H]1O)c1cnc[nH]1` (stereo partly specified): the Potency entry in assay [1], in assay [3], in [11] and in assay [15] was “inactive” each time. In addition, the Potency in [17] is 7.69 µM (active); in [4], 4.15 µM (active); in [6], 1.48 µM (active); in [8], 0.833 µM (active); in assay [9], 1.37 µM (active); in assay [10] it was 1.32 µM (active). Also, the Potency in assay [12] was 1.66 µM (active); in assay [13], 0.526 µM (active); in [16], 1.72 µM (active).

For the compound `COc1cc2nccc(Oc3ccc(NC(=O)Nc4cc(C)on4)c(Cl)c3)c2cc1OC`, the results for the Potency in [1] and in assay [2] were 34.3 µM (active) and 17.2 µM (active), respectively.

In the case of `CN1CCN(CCOc2cc(OC3CCOCC3)c3c(Nc4c(Cl)ccc5c4OCO5)ncnc3c2)CC1`, the Potency result in assay [1] and in assay [3] was “inactive” each time.

On to `CC(=O)Nc1ccc(OC[C@](C)(O)C(=O)Nc2ccc([N+](=O)[O-])c(C(F)(F)F)c2)cc1`, for which the Potency result in assay [1], in assay [4], in [5], in assay [6], in [7] and in [9] was “inactive” throughout. Further, the Potency entry in assay [10], in assay [18], in [19], in assay [11], in assay [13] and in assay [14] was “inactive” throughout. Besides, the Potency result in [15] and in assay [16] was “inactive” each time. In [2], the Potency is 10.9 µM (active).

Regarding `Cn1c(NCCN(CCO)CCCc2ccc([N+](=O)[O-])cc2)cc(=O)n(C)c1=O`, the Potency result in assay [1], in assay [2] and in assay [3] was “inactive” in each case.

With `COCC(=O)NCC=Cc1ccc2ncnc(Nc3ccc(Oc4ccc(C)nc4)c(C)c3)c2c1`, in assay [1], the Potency is 43.2 µM (active). For the same compound, the Potency entry in assay [2] was “inactive”.

For the compound `CS(=O)(=O)c1ccc(C(=O)Nc2ccc(Cl)c(-c3ccccn3)c2)c(Cl)c1`, the Potency result in [1], in assay [2] and in assay [3] was “inactive” throughout.

Regarding `CC(C)(C)c1cc(C=C(C#N)C#N)cc(Br)c1O`, the Potency entry in [1], in assay [17], in [4], in assay [18] and in assay [15] was “inactive” throughout. For the same compound, the Potency in assay [6] is 2.64 µM (active); in assay [10], 4.69 µM (active); in assay [12] it was 4.69 µM (active); in [16], 30.6 µM (active).

In the case of `NC(=O)c1c(OCc2c(F)cc(Br)cc2F)nsc1NC(=O)NCCCCN1CCCC1`, the Potency entry in assay [1], in [2] and in assay [3] was “inactive” each time.

As for `C[C@@H]1CC[C@@]2(OC1)O[C@H]1C[C@H]3[C@@H]4CC=C5C[C@@H](O[C@@H]6O[C@H](CO)[C@@H](O[C@@H]7O[C@@H](C)[C@H](O)[C@@H](O)[C@@H]7O)[C@H](O)[C@@H]6O[C@@H]6O[C@@H](C)[C@H](O)[C@@H](O)[C@@H]6O)CC[C@]5(C)[C@@H]4CC[C@]3(C)[C@@H]1[C@H]2C`, the Potency result in [1], in [2] and in assay [3] was “inactive” in each case. Further, the Potency in [4] is 13.1 µM (active); in [5], 7.43 µM (active); in assay [6] it was 5.26 µM (active); in [7], 3.72 µM (active); in [8], 1.32 µM (active); in [9], 6.85 µM (active). Besides, the Potency in assay [10] is 4.69 µM (active); in assay [18], 9.35 µM (active); in assay [19], 5.9 µM (active); in assay [11], 12.1 µM (active); in [12] it was 5.9 µM (active); in assay [13], 3.72 µM (active). For the same compound, the values for the Potency in [14], in [15] and in assay [16] were 6.85 µM (active), 4.18 µM (active) and 4.32 µM (active), respectively.

For `O=C(Nc1ccncc1)C(=O)c1cn(Cc2ccc(Cl)cc2)c2ccccc12`, the Potency result in assay [1] and in assay [15] was “inactive” throughout. Besides, the Potency in [2] is 0.0544 µM (active); in [5] it was 0.0935 µM (active); in [6] it was 0.0418 µM (active); in assay [7] it was 0.0743 µM (active); in assay [8], 0.0662 µM (active); in assay [9], 0.217 µM (active). For the same compound, the Potency in assay [10] is 0.0264 µM (active); in assay [19], 0.0372 µM (active); in assay [14], 0.137 µM (active); in assay [16], 0.0863 µM (active).

Regarding `Cc1cnc(Nc2ccc(OCCN3CCCC3)cc2)nc1Nc1cccc(S(=O)(=O)NC(C)(C)C)c1`, the Potency result in assay [1], in assay [2] and in [3] was “inactive” in each case.

As for `CN1C(=O)c2ccccc2C1=O`, the Potency result in [1], in assay [2] and in assay [3] was “inactive” each time.

Regarding `Cc1ccc(F)c(NC(=O)Nc2ccc(-c3cccc4[nH]nc(N)c34)cc2)c1`, the Potency entry in assay [1], in assay [2] and in assay [3] was “inactive” throughout.

On to `C=C[C@@H]1CN2CCC1C[C@H]2[C@H](O)c1ccnc2ccccc12` (stereo partly specified), for which the Potency result in assay [1], in [2], in [3], in assay [4], in assay [5] and in [10] was “inactive” throughout. Moreover, the Potency entry in assay [18] and in [13] was “inactive” throughout. Moreover, the results for the Potency in assay [19] and in [15] were 18.7 µM (active) and 23.5 µM (active), respectively.

Turning to `CNc1nccc(-c2cccnc2Oc2cc(C(=O)Nc3cccc(C(F)(F)F)c3)ccc2C)n1`, the Potency entry in [1], in assay [2] and in [3] was “inactive” throughout.
